# Data reported in the supplement of paper PMC4466140.
# Experiments:
# Assay in all cases: SPOT peptide array binding signal intensity (averaged, normalized) (arbitrary units (background-subtracted, floor 0; scale differs between SH3 domains)); higher = stronger binding of the SH3 domain to the peptide
# CaNbp2 = molecular target: CaNbp2
# Procedure, shortened: (§1)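 Binding signal is given in arbitrary units that differ between domains and is the normalized, background-subtracted spot intensity averaged across replicates. Each GST-SH3 fusion from one of four yeast species was made in E. coli BL21(DE3), purified on glutathione Sepharose and incubated at 10 μg/ml overnight at 4°C on cellulose-bound synthetic 15-mer peptides in which cysteines were replaced by serines. Detection used anti-GST antibody, an HRP anti-mouse secondary and luminol, followed by imaging and Genespotter quantification.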
# CaRvs167 = molecular target: CaRvs167
# Procedure, shortened: as §1
# CaRvs167-3 = molecular target: CaRvs167-3
# Procedure, shortened: as §1
# CaSho1 = molecular target: CaSho1
# Procedure, shortened: as §1
# CaSla1-D1-D2 = molecular target: CaSla1-D1-D2
# Procedure, shortened: as §1
# CaSla1-D3 = molecular target: CaSla1-D3
# Procedure, shortened: as §1
# ScAbp1 = molecular target: ScAbp1
# Procedure, shortened: as §1
# ScBbc1 = molecular target: ScBbc1
# Procedure, shortened: as §1
# ScBem1-D1 = molecular target: ScBem1-D1
# Procedure, shortened: as §1
# ScBzz1-D1 = molecular target: ScBzz1-D1
# Procedure, shortened: as §1
# ScBzz1-D2 = molecular target: ScBzz1-D2
# Procedure, shortened: as §1
# ScCyk3 = molecular target: ScCyk3
# Procedure, shortened: as §1
# ScFus1 = molecular target: ScFus1
# Procedure, shortened: as §1
# ScHof1 = molecular target: ScHof1
# Procedure, shortened: as §1
# ScHse1 = molecular target: ScHse1
# Procedure, shortened: as §1
# ScLsb1 = molecular target: ScLsb1
# Procedure, shortened: as §1
# ScLsb2 = molecular target: ScLsb2
# Procedure, shortened: as §1
# ScLsb3 = molecular target: ScLsb3
# Procedure, shortened: as §1
# ScLsb4 = molecular target: ScLsb4
# Procedure, shortened: as §1
# ScMyo3 = molecular target: ScMyo3
# Procedure, shortened: as §1
# ScMyo5 = molecular target: ScMyo5
# Procedure, shortened: as §1
# ScNbp2 = molecular target: ScNbp2
# Procedure, shortened: as §1
# ScPex13 = molecular target: ScPex13
# Procedure, shortened: as §1
# ScRvs167 = molecular target: ScRvs167
# Procedure, shortened: as §1
# ScSho1 = molecular target: ScSho1
# Procedure, shortened: as §1
# ScSla1-D1-D2 = molecular target: ScSla1-D1-D2
# Procedure, shortened: as §1
# ScSla1-D3 = molecular target: ScSla1-D3
# Procedure, shortened: as §1
# SpAbp1-D1 = molecular target: SpAbp1-D1
# Procedure, shortened: as §1
# SpBbc1 = molecular target: SpBbc1
# Procedure, shortened: as §1
# SpBzz1-D1 = molecular target: SpBzz1-D1
# Procedure, shortened: as §1
# SpBzz1-D2 = molecular target: SpBzz1-D2
# Procedure, shortened: as §1
# SpCyk3 = molecular target: SpCyk3
# Procedure, shortened: as §1
# SpHof1 = molecular target: SpHof1
# Procedure, shortened: as §1
# SpHof1-2 = molecular target: SpHof1-2
# Procedure, shortened: as §1
# SpHof1-3 = molecular target: SpHof1-3
# Procedure, shortened: as §1
# SpHse1 = molecular target: SpHse1
# Procedure, shortened: as §1
# SpLsb1 = molecular target: SpLsb1
# Procedure, shortened: as §1
# SpLsb4 = molecular target: SpLsb4
# Procedure, shortened: as §1
# SpMyo1 = molecular target: SpMyo1
# Procedure, shortened: as §1
# SpNbp2 = molecular target: SpNbp2
# Procedure, shortened: as §1
# SpPex13 = molecular target: SpPex13
# Procedure, shortened: as §1
# SpRvs167 = molecular target: SpRvs167
# Procedure, shortened: as §1
# SpSla1-D1-D2 = molecular target: SpSla1-D1-D2
# Procedure, shortened: as §1
# SpSla1-D3 = molecular target: SpSla1-D3
# Procedure, shortened: as §1
# AgAbp1 = molecular target: AgAbp1
# Procedure, shortened: as §1
# AgBbc1 = molecular target: AgBbc1
# Procedure, shortened: as §1
# AgBem1-D1 = molecular target: AgBem1-D1
# Procedure, shortened: as §1
# AgBzz1-D1 = molecular target: AgBzz1-D1
# Procedure, shortened: as §1
# AgBzz1-D2 = molecular target: AgBzz1-D2
# Procedure, shortened: as §1
# AgCyk3 = molecular target: AgCyk3
# Procedure, shortened: as §1
# AgFus1 = molecular target: AgFus1
# Procedure, shortened: as §1
# AgHof1 = molecular target: AgHof1
# Procedure, shortened: as §1
# AgHse1 = molecular target: AgHse1
# Procedure, shortened: as §1
# AgLsb1 = molecular target: AgLsb1
# Procedure, shortened: as §1
# AgLsb4 = molecular target: AgLsb4
# Procedure, shortened: as §1
# AgMyo5 = molecular target: AgMyo5
# Procedure, shortened: as §1
# AgNbp2 = molecular target: AgNbp2
# Procedure, shortened: as §1
# AgRvs167 = molecular target: AgRvs167
# Procedure, shortened: as §1
# AgSho1 = molecular target: AgSho1
# Procedure, shortened: as §1
# AgSla1-D1-D2 = molecular target: AgSla1-D1-D2
# Procedure, shortened: as §1
# AgSla1-D3 = molecular target: AgSla1-D3
# Procedure, shortened: as §1
# CaAbp1-D1 = molecular target: CaAbp1-D1
# Procedure, shortened: as §1
# CaAbp1-D2 = molecular target: CaAbp1-D2
# Procedure, shortened: as §1
# CaBbc1 = molecular target: CaBbc1
# Procedure, shortened: as §1
# CaBem1-D1 = molecular target: CaBem1-D1
# Procedure, shortened: as §1
# CaBzz1-D1 = molecular target: CaBzz1-D1
# Procedure, shortened: as §1
# CaBzz1-D2 = molecular target: CaBzz1-D2
# Procedure, shortened: as §1
# CaCyk3 = molecular target: CaCyk3
# Procedure, shortened: as §1
# CaFus1 = molecular target: CaFus1
# Procedure, shortened: as §1
# CaHof1 = molecular target: CaHof1
# Procedure, shortened: as §1
# CaHse1 = molecular target: CaHse1
# Procedure, shortened: as §1
# CaLsb1 = molecular target: CaLsb1
# Procedure, shortened: as §1
# CaLsb4 = molecular target: CaLsb4
# Procedure, shortened: as §1
# CaMyo5 = molecular target: CaMyo5
# Procedure, shortened: as §1
binder,measurement,setting,value
AAAPKHAPPPVPNET,SPOT peptide array binding signal intensity,CaNbp2,≤ 0
same,SPOT peptide array binding signal intensity,CaRvs167,≤ 0
same,SPOT peptide array binding signal intensity,CaRvs167-3,0.5
same,SPOT peptide array binding signal intensity,CaSho1,≤ 0
same,SPOT peptide array binding signal intensity,CaSla1-D1-D2,≤ 0
same,SPOT peptide array binding signal intensity,CaSla1-D3,≤ 0
same,SPOT peptide array binding signal intensity,ScAbp1,≤ 0
same,SPOT peptide array binding signal intensity,ScBbc1,≤ 0
same,SPOT peptide array binding signal intensity,ScBem1-D1,≤ 0
same,SPOT peptide array binding signal intensity,ScBzz1-D1,413
same,SPOT peptide array binding signal intensity,ScBzz1-D2,≤ 0
same,SPOT peptide array binding signal intensity,ScCyk3,≤ 0
same,SPOT peptide array binding signal intensity,ScFus1,≤ 0
same,SPOT peptide array binding signal intensity,ScHof1,≤ 0
same,SPOT peptide array binding signal intensity,ScHse1,≤ 0
same,SPOT peptide array binding signal intensity,ScLsb1,≤ 0
same,SPOT peptide array binding signal intensity,ScLsb2,≤ 0
same,SPOT peptide array binding signal intensity,ScLsb3,≤ 0
same,SPOT peptide array binding signal intensity,ScLsb4,≤ 0
same,SPOT peptide array binding signal intensity,ScMyo3,1370
same,SPOT peptide array binding signal intensity,ScMyo5,1840
same,SPOT peptide array binding signal intensity,ScNbp2,≤ 0
same,SPOT peptide array binding signal intensity,ScPex13,≤ 0
same,SPOT peptide array binding signal intensity,ScRvs167,0.167
same,SPOT peptide array binding signal intensity,ScSho1,≤ 0
same,SPOT peptide array binding signal intensity,ScSla1-D1-D2,≤ 0
same,SPOT peptide array binding signal intensity,ScSla1-D3,≤ 0
same,SPOT peptide array binding signal intensity,SpAbp1-D1,≤ 0
same,SPOT peptide array binding signal intensity,SpBbc1,1.5
same,SPOT peptide array binding signal intensity,SpBzz1-D1,≤ 0
same,SPOT peptide array binding signal intensity,SpBzz1-D2,≤ 0
same,SPOT peptide array binding signal intensity,SpCyk3,≤ 0
same,SPOT peptide array binding signal intensity,SpHof1,≤ 0
same,SPOT peptide array binding signal intensity,SpHof1-2,≤ 0
same,SPOT peptide array binding signal intensity,SpHof1-3,5.75
same,SPOT peptide array binding signal intensity,SpHse1,58.8
same,SPOT peptide array binding signal intensity,SpLsb1,≤ 0
same,SPOT peptide array binding signal intensity,SpLsb4,≤ 0
same,SPOT peptide array binding signal intensity,SpMyo1,1720
same,SPOT peptide array binding signal intensity,SpNbp2,≤ 0
same,SPOT peptide array binding signal intensity,SpPex13,≤ 0
same,SPOT peptide array binding signal intensity,SpRvs167,≤ 0
same,SPOT peptide array binding signal intensity,SpSla1-D1-D2,≤ 0
same,SPOT peptide array binding signal intensity,SpSla1-D3,≤ 0
FIRKRAPTPPAPSRS,SPOT peptide array binding signal intensity,AgAbp1,948
same,SPOT peptide array binding signal intensity,AgBbc1,334
same,SPOT peptide array binding signal intensity,AgBem1-D1,340
same,SPOT peptide array binding signal intensity,AgBzz1-D1,224
same,SPOT peptide array binding signal intensity,AgBzz1-D2,120
same,SPOT peptide array binding signal intensity,AgCyk3,1
same,SPOT peptide array binding signal intensity,AgFus1,203
same,SPOT peptide array binding signal intensity,AgHof1,65.2
same,SPOT peptide array binding signal intensity,AgHse1,312
same,SPOT peptide array binding signal intensity,AgLsb1,1090
same,SPOT peptide array binding signal intensity,AgLsb4,60
same,SPOT peptide array binding signal intensity,AgMyo5,1.75
same,SPOT peptide array binding signal intensity,AgNbp2,1060
same,SPOT peptide array binding signal intensity,AgRvs167,5.67
same,SPOT peptide array binding signal intensity,AgSho1,14
same,SPOT peptide array binding signal intensity,AgSla1-D1-D2,196
same,SPOT peptide array binding signal intensity,AgSla1-D3,23.2
same,SPOT peptide array binding signal intensity,CaAbp1-D1,2450
same,SPOT peptide array binding signal intensity,CaAbp1-D2,734
same,SPOT peptide array binding signal intensity,CaBbc1,641
same,SPOT peptide array binding signal intensity,CaBem1-D1,813
same,SPOT peptide array binding signal intensity,CaBzz1-D1,1840
same,SPOT peptide array binding signal intensity,CaBzz1-D2,4040
same,SPOT peptide array binding signal intensity,CaCyk3,19.5
same,SPOT peptide array binding signal intensity,CaFus1,334
same,SPOT peptide array binding signal intensity,CaHof1,0.5
same,SPOT peptide array binding signal intensity,CaHse1,10.8
same,SPOT peptide array binding signal intensity,CaLsb1,167
same,SPOT peptide array binding signal intensity,CaLsb4,198
same,SPOT peptide array binding signal intensity,CaMyo5,12.8
same,SPOT peptide array binding signal intensity,CaNbp2,415
same,SPOT peptide array binding signal intensity,CaRvs167,38.7
same,SPOT peptide array binding signal intensity,CaRvs167-3,40.8
same,SPOT peptide array binding signal intensity,CaSho1,158
same,SPOT peptide array binding signal intensity,CaSla1-D1-D2,1780
same,SPOT peptide array binding signal intensity,CaSla1-D3,7.75
same,SPOT peptide array binding signal intensity,ScAbp1,256
same,SPOT peptide array binding signal intensity,ScBbc1,99
same,SPOT peptide array binding signal intensity,ScBem1-D1,27.5
same,SPOT peptide array binding signal intensity,ScBzz1-D1,160
same,SPOT peptide array binding signal intensity,ScBzz1-D2,53
same,SPOT peptide array binding signal intensity,ScCyk3,46
same,SPOT peptide array binding signal intensity,ScFus1,84.5
same,SPOT peptide array binding signal intensity,ScHof1,5.25
same,SPOT peptide array binding signal intensity,ScHse1,922
same,SPOT peptide array binding signal intensity,ScLsb1,224
same,SPOT peptide array binding signal intensity,ScLsb2,313
same,SPOT peptide array binding signal intensity,ScLsb3,432
same,SPOT peptide array binding signal intensity,ScLsb4,26
same,SPOT peptide array binding signal intensity,ScMyo3,22
same,SPOT peptide array binding signal intensity,ScMyo5,20.8
same,SPOT peptide array binding signal intensity,ScNbp2,2260
same,SPOT peptide array binding signal intensity,ScPex13,156
same,SPOT peptide array binding signal intensity,ScRvs167,613
same,SPOT peptide array binding signal intensity,ScSho1,866
same,SPOT peptide array binding signal intensity,ScSla1-D1-D2,2370
same,SPOT peptide array binding signal intensity,ScSla1-D3,29.8
same,SPOT peptide array binding signal intensity,SpAbp1-D1,342
same,SPOT peptide array binding signal intensity,SpBbc1,6.5
same,SPOT peptide array binding signal intensity,SpBzz1-D1,770
same,SPOT peptide array binding signal intensity,SpBzz1-D2,200
same,SPOT peptide array binding signal intensity,SpCyk3,2
same,SPOT peptide array binding signal intensity,SpHof1,116
same,SPOT peptide array binding signal intensity,SpHof1-2,10.5
same,SPOT peptide array binding signal intensity,SpHof1-3,567
same,SPOT peptide array binding signal intensity,SpHse1,377
same,SPOT peptide array binding signal intensity,SpLsb1,556
same,SPOT peptide array binding signal intensity,SpLsb4,1130
same,SPOT peptide array binding signal intensity,SpMyo1,24.5
same,SPOT peptide array binding signal intensity,SpNbp2,75
same,SPOT peptide array binding signal intensity,SpPex13,33
same,SPOT peptide array binding signal intensity,SpRvs167,293
same,SPOT peptide array binding signal intensity,SpSla1-D1-D2,19
same,SPOT peptide array binding signal intensity,SpSla1-D3,4
